Mtb hypoxia rep = PubChem AID 1159583 | M. tuberculosis hypoxia-regulated fluorescent reporter, fluorescence | fluorescence inhibition, % (concentration not given with the values) | actives 0.1% (n = 300,000); in the data active = fluorescence inhibition mostly above about 23%, no sharp cut-off; inactive = mostly below about 17%
MazF activator = activators of E. coli MazEF toxin-antitoxin RNase, primary screen, biochemical, fluorescence, uHTS. Endoribonuclease toxin MazF (Escherichia coli (strain K12)), P0AE70. FAM/BHQ RNA-DNA oligo cleavage fluorescence, 5 h. activation, % at 20 µM. actives 0.32% (n = 350,000); in the data active = activation above about 50%
Target sequence (P0AE70 whole entry, looked up): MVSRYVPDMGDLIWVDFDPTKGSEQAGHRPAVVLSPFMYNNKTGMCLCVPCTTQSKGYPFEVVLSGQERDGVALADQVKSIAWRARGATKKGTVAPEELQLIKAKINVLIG
PrPC surface inh = inhibitors of human cell surface prion protein PrPC, primary screen, cell-based, TR-FRET. Major prion protein (Homo sapiens), P04156. TR-FRET read-out. inhibition, % at 13.8 µM. actives 0.43% (n = 370,000). AID 720596, 2013; in the data active = inhibition above about 24%; note: 0% = median of the test wells and 100% = reference compound wells
3CLpro inhibitor = SARS-CoV 3CLpro protease inhibitors, primary screen, biochemical, quenched FRET | recombinant SARS-CoV 3CLpro, quenched FRET peptide cleavage | inhibition, % at 6 µM | actives 0.14% (n = 290,000) | AID 1706, 2009; in the data active = inhibition above about 12%
VHR inh abs = VHR1 phosphatase inhibitors, primary screen, biochemical, absorbance, uHTS. Dual specificity protein phosphatase 3 (Homo sapiens), P51452. recombinant VHR phosphatase, pNPP absorbance. inhibition, % at 13.3 µM. actives 0.52% (n = 290,000); in the data active = inhibition above about 50%
Target sequence (P51452 whole entry, looked up): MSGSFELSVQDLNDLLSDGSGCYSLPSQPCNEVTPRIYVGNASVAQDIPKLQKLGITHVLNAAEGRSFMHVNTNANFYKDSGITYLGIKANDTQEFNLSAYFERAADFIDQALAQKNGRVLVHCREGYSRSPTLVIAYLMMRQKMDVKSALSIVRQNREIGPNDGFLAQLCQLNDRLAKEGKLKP
PrP 5UTR inh = inhibition of PrP 5' UTR reporter expression | cell-based PrP 5' UTR mRNA reporter, plate reader | inhibition, % (test concentration not listed) | actives 0.35% (n = 340,000) | AID 488862, 2010; in the data active = inhibition above about 52%; note: 0 = median of the neutral control wells
* marks the source's active call; other numbers are inactive results; ! = not confirmed by another sample. An excerpt weighted towards active compounds, which were near 1.5% of everything screened.

Results for O=C(O)c1ccc(NN=Cc2ccc(OC(=O)c3ccccc3Cl)cc2)cc1 ?
Mtb hypoxia rep: 17.8

How did COc1ccc(N(CC(=O)NN=Cc2ccccc2F)S(=O)(=O)c2ccccc2)cc1 do in these assays?
Mtb hypoxia rep: 6.4

What do the screens show for `COc1ccc(N2CCN(C3CCCN(S(=O)(=O)c4ccc(C)cc4C)C3)CC2)cc1` (stereo unspecified)?
Mtb hypoxia rep: -0.6; MazF activator: -19.2; PrPC surface inh: 3.0; 3CLpro inhibitor: -7.5; VHR inh abs: 56.7*; PrP 5UTR inh: 15.8

Results for O=C(NCC(=O)N(c1ccc(F)cc1)C(C(=O)NC1CCCC1)c1cccnc1)c1cccs1 (stereo unspecified) ?
Mtb hypoxia rep: 6.1; MazF activator: 9.1; PrPC surface inh: 0.2; 3CLpro inhibitor: -2.9; VHR inh abs: 44.3; PrP 5UTR inh: -28.4

Results for O=[N+]([O-])c1ccc(N2CCN(CCO)CC2)c2ncccc12 ?
Mtb hypoxia rep: 9.6; MazF activator: 4.8; PrPC surface inh: -61.9; 3CLpro inhibitor: -2.1; VHR inh abs: 9.6; PrP 5UTR inh: -33.3

What do the screens show for `N=C(N)c1ccc(/C=C/c2ccc(C(=N)N)cc2O)cc1`?
Mtb hypoxia rep: 20.8; MazF activator: 59.6*; PrPC surface inh: -32.0; 3CLpro inhibitor: -0.1; VHR inh abs: 14.4; PrP 5UTR inh: -10.9

Results for NC(=O)c1ccc(-n2nnnc2SCC(=O)Nc2ccccc2F)cc1 ?
Mtb hypoxia rep: 4.9; MazF activator: 98.0*; PrPC surface inh: 4.5; 3CLpro inhibitor: -4.8; PrP 5UTR inh: -11.7

How did CN1CCN(C=Nc2sc3c(c2C#N)CCCCC3)CC1 do in these assays?
Mtb hypoxia rep: 6.7

Results for COCCNC(=O)C(c1ccc(C)o1)N(Cc1ccc(OC)cc1)C(=O)Cn1nnc2ccccc21 (stereo unspecified) ?
MazF activator: -1.8; PrPC surface inh: -6.2; 3CLpro inhibitor: -1.1; VHR inh abs: 23.4; PrP 5UTR inh: -9.1

What do the screens show for `CCCCC1C2=C3C(CC(C(=O)OC)=CC(C(=O)OC)C3C(C)(C)C2=O)n2c(=O)n(-c3ccccc3)c(=O)n21` (stereo unspecified)?
Mtb hypoxia rep: 1.4

Results for O=C(NC1CCCCCCC1)c1cnccn1 ?
MazF activator: 3.1; PrPC surface inh: -2.9; 3CLpro inhibitor: 0.3; VHR inh abs: 15.3; PrP 5UTR inh: -13.0

Results for CCOc1ccccc1C1C(C#N)=C(N)SC(N)=C1C#N ?
MazF activator: -28.1; PrPC surface inh: 46.9*; 3CLpro inhibitor: 0.9; VHR inh abs: 30.4; PrP 5UTR inh: -30.2

How did CCn1nc(-c2ccccc2)c2nc3ccccc3nc21 do in these assays?
MazF activator: 786.4*; PrPC surface inh: -0.6; 3CLpro inhibitor: -9.6; VHR inh abs: 0.2; PrP 5UTR inh: 3.9

Results for Cc1nc(NC(=O)/C=C/c2ccc(Cl)cc2Cl)sc1C(=O)N(C)C ?
Mtb hypoxia rep: 5.1; MazF activator: 78.6*; PrPC surface inh: 1.0; 3CLpro inhibitor: 0.4; VHR inh abs: 0.4; PrP 5UTR inh: -106.6

Results for Cc1nn(-c2cccc(Cl)c2)c2nc(-c3ccco3)cc(C(=O)O)c12 ?
MazF activator: -3.6; PrPC surface inh: -3.1; 3CLpro inhibitor: 5.8; VHR inh abs: -12.3; PrP 5UTR inh: -21.4

Results for O=C1CCC(C(=O)N2CCCC(C(=O)c3ccc4ccccc4c3)C2)=NN1 (stereo unspecified) ?
Mtb hypoxia rep: 7.8; MazF activator: 0.6; PrPC surface inh: -1.4; 3CLpro inhibitor: -5.9; VHR inh abs: 50.4*; PrP 5UTR inh: 6.3

How did CC(Oc1ccc(Cl)cc1Cl)C(=O)NN=C1CCCc2ccccc21 (stereo unspecified) do in these assays?
Mtb hypoxia rep: -7.6

Results for COc1ccc(C=NNC(=O)c2ccccc2Br)cc1COc1ccc(F)cc1 ?
Mtb hypoxia rep: 8.0

Results for Nc1nc(-c2ccco2)c(-c2ccco2)s1 ?
MazF activator: -67.1; PrPC surface inh: -3.7; 3CLpro inhibitor: -5.7; VHR inh abs: 13.6; PrP 5UTR inh: -12.0

How did CCCn1nc(-c2ccccc2)c2nc3ccccc3nc21 do in these assays?
MazF activator: active; PrPC surface inh: -0.3; 3CLpro inhibitor: -1.7; VHR inh abs: 18.7

How did O=Cc1ccc(OC(=O)C2CC(=O)N(c3ccc(F)cc3)C2)cc1 (stereo unspecified) do in these assays?
Mtb hypoxia rep: -17.1; MazF activator: 4.8; PrPC surface inh: 7.9; 3CLpro inhibitor: -5.3; VHR inh abs: 51.2*; PrP 5UTR inh: -26.6

What do the screens show for `C=CCNc1nc(Cl)nc(Nc2cc(Cl)ccc2OC)n1`?
Mtb hypoxia rep: 2.8; MazF activator: 57.8*; PrPC surface inh: -2.4; 3CLpro inhibitor: 4.8; VHR inh abs: 4.9; PrP 5UTR inh: 13.9

How did COc1cccc(CNC(=O)Cn2ncn3cccc3c2=O)c1OC do in these assays?
Mtb hypoxia rep: -2.1; MazF activator: 71.2*; PrPC surface inh: 1.9; 3CLpro inhibitor: 0.0; VHR inh abs: 5.5; PrP 5UTR inh: -44.5

How did C(=Nn1cnnc1)c1cccnc1 do in these assays?
Mtb hypoxia rep: 5.4

What do the screens show for `CCCC(=O)Nc1c2c(nn1-c1cccc(C)c1C)CS(=O)(=O)C2`?
Mtb hypoxia rep: -0.4; MazF activator: -6.5; PrPC surface inh: -1.8; 3CLpro inhibitor: -2.0; VHR inh abs: 13.3; PrP 5UTR inh: -19.5

Results for COc1ccc(N2CCn3c2nc2c3c(=O)n(CCCc3ccccc3)c(=O)n2C)c(OC)c1 ?
Mtb hypoxia rep: -5.7; MazF activator: 814.2*; PrPC surface inh: 4.0; 3CLpro inhibitor: 1.7; VHR inh abs: 21.3; PrP 5UTR inh: -11.4

Results for O=C(Nc1nnc(-c2ccc3c(c2)CCCC3)o1)C1COc2ccccc2O1 (stereo unspecified) ?
Mtb hypoxia rep: -5.8; MazF activator: 7.5; PrPC surface inh: -0.8; 3CLpro inhibitor: 10.8; VHR inh abs: 50.3*; PrP 5UTR inh: -7.2

What do the screens show for `CCn1cc(/C=C(\NC(=O)c2ccc(OC)c(OC)c2)C(=O)N2CCN(C)CC2)c2ccccc21`?
Mtb hypoxia rep: 10.1; MazF activator: 8.7; PrPC surface inh: -12.9; 3CLpro inhibitor: -3.4; VHR inh abs: 56.8*; PrP 5UTR inh: -15.5

Results for COc1ccc(/C=C/c2cc(=O)c3cc(Cl)ccc3o2)cc1 ?
Mtb hypoxia rep: 5.8; MazF activator: 54.2*; PrPC surface inh: -7.1; 3CLpro inhibitor: 3.0; VHR inh abs: 1.5; PrP 5UTR inh: -31.3

How did COc1ccc(CN2CCOCCOCCOCC2)cc1 do in these assays?
Mtb hypoxia rep: 12.6; MazF activator: -2.9; PrPC surface inh: -1.6; 3CLpro inhibitor: -4.0; VHR inh abs: -2.7; PrP 5UTR inh: -10.9

How did COc1cccc(NC(=O)COC(=O)c2ccc(F)cc2F)c1 do in these assays?
Mtb hypoxia rep: -7.6; MazF activator: -3.5; PrPC surface inh: -0.2; 3CLpro inhibitor: 1.4; VHR inh abs: -4.8; PrP 5UTR inh: -11.1

Screening results: PubChem, several laboratories
